The record followed here is ChEMBL document CHEMBL1961873, “Compounds: GSK PKIS; Assays: Nanosyn kinase panel” (2012).

The target of test [1] is Protein kinase C gamma type (Homo sapiens) (UniProt P05129). Particulars: at 1 µM.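 Also: each value is an averaged percent inhibition of the enzyme.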
The target of test [2] is T1, Protein kinase C iota type (Homo sapiens) (UniProt P41743).
T1 sequence (whole entry): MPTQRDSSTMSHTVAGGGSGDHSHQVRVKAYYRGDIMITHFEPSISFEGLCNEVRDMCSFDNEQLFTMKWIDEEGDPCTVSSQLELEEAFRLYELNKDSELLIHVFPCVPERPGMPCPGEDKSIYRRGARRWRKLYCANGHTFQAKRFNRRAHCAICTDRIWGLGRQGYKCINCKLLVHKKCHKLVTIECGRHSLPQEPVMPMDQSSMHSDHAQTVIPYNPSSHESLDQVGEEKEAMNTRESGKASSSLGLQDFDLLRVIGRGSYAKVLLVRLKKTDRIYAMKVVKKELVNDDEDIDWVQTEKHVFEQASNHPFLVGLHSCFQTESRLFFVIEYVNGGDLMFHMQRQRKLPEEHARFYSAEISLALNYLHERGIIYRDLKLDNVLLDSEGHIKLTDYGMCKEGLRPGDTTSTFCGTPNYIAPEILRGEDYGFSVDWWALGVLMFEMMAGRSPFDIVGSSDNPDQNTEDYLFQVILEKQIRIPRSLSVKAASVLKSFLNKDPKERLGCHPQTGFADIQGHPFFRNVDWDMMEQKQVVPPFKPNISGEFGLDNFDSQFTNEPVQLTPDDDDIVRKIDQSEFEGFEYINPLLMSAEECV
Particulars: at 0.1 µM.

Test [3] addresses T1, Protein kinase C iota type (Homo sapiens). Particulars: at 1 µM.
In test [4] the target is Protein kinase C theta type (Homo sapiens) (UniProt Q04759). Particulars: at 0.1 µM.
The target is the same in test [5]. Particulars: at 1 µM.
Test [6] has as its target Protein kinase C beta type (Homo sapiens) (UniProt P05771). Particulars: at 0.1 µM.
For test [7] the target is unchanged. Particulars: at 1 µM.
Test [8] has as its target T2, Serine/threonine-protein kinase D1 (Homo sapiens) (UniProt Q15139).
T2 sequence (whole entry): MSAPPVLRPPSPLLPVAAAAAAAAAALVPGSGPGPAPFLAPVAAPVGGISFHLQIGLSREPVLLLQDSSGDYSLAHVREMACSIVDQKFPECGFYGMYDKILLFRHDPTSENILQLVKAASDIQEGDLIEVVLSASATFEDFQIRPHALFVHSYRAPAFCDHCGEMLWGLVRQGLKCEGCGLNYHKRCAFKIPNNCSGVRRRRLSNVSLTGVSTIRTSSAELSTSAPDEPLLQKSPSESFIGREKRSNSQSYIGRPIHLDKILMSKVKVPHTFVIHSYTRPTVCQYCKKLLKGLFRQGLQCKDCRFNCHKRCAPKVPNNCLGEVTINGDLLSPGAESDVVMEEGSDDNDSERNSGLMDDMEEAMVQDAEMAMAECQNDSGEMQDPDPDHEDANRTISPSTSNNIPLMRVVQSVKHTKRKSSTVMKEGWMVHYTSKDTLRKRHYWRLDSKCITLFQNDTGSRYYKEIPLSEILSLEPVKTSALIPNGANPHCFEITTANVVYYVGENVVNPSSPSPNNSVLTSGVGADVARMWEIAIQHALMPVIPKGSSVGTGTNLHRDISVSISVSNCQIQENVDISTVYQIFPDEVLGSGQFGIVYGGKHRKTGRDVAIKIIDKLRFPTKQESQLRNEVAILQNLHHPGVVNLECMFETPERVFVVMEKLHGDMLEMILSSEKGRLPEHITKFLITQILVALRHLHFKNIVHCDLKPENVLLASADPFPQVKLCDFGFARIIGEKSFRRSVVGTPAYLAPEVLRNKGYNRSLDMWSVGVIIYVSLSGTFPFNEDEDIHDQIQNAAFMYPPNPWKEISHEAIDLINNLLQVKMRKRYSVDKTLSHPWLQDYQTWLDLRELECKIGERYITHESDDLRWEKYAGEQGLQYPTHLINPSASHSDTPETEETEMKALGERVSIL
Particulars: at 0.1 µM.

For test [9], the target named is T2, Serine/threonine-protein kinase D1 (Homo sapiens). Particulars: at 1 µM.
The target of test [10] is T3, Serine/threonine-protein kinase D2 (Homo sapiens) (UniProt Q9BZL6).
T3 sequence (whole entry): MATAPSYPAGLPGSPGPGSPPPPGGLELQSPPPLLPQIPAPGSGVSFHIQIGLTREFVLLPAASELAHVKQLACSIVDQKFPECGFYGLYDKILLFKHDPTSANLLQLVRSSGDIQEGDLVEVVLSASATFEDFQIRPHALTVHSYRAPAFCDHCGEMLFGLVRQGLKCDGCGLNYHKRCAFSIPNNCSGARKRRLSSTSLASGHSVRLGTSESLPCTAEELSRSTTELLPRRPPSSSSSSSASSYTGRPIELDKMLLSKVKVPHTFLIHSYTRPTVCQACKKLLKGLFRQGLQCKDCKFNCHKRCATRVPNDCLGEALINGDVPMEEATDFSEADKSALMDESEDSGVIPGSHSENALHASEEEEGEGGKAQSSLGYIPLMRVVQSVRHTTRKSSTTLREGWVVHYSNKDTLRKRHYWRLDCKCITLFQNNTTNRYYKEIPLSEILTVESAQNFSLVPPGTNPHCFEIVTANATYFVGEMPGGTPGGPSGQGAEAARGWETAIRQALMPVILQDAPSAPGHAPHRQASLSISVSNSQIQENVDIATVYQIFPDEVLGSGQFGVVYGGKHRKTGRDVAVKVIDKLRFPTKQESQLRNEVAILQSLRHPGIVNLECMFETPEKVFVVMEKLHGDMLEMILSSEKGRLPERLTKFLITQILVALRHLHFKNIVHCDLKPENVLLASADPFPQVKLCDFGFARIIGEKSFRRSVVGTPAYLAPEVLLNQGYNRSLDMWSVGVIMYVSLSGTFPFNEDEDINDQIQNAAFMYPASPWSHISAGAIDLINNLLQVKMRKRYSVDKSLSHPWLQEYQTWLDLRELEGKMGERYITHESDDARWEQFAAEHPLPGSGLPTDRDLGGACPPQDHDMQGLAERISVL
Particulars: at 0.1 µM.

Test [11] has as its target T3, Serine/threonine-protein kinase D2 (Homo sapiens). Particulars: at 1 µM.
The target of test [12] is T4, Serine/threonine-protein kinase D3 (Homo sapiens) (UniProt O94806).
T4 sequence (whole entry): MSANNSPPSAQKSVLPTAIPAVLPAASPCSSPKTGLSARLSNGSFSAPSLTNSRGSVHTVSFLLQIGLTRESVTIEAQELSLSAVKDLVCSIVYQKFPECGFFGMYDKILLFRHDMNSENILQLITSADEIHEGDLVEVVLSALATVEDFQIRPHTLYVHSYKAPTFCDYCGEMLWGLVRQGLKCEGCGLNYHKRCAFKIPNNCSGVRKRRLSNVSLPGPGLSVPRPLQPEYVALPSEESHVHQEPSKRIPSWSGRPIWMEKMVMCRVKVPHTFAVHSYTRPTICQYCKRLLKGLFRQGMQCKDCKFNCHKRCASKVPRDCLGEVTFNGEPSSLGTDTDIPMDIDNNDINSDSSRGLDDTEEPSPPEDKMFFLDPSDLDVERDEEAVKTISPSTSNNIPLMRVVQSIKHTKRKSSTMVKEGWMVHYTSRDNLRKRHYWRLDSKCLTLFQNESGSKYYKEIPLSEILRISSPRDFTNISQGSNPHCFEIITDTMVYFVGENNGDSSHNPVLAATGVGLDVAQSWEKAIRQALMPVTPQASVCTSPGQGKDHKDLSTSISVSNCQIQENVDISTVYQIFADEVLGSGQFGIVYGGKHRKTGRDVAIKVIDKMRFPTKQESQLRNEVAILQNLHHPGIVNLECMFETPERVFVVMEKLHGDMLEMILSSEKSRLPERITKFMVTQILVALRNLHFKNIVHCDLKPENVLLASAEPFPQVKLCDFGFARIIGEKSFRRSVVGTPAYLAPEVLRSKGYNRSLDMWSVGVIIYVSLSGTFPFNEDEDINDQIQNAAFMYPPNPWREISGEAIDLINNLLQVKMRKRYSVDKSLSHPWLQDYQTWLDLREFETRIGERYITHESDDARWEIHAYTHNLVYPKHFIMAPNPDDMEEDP
Particulars: at 0.1 µM.

The target in test [13] is T4, Serine/threonine-protein kinase D3 (Homo sapiens). Particulars: at 1 µM.
In test [14] the target is T5, cGMP-dependent protein kinase 1 (Homo sapiens) (UniProt Q13976).
T5 sequence (whole entry): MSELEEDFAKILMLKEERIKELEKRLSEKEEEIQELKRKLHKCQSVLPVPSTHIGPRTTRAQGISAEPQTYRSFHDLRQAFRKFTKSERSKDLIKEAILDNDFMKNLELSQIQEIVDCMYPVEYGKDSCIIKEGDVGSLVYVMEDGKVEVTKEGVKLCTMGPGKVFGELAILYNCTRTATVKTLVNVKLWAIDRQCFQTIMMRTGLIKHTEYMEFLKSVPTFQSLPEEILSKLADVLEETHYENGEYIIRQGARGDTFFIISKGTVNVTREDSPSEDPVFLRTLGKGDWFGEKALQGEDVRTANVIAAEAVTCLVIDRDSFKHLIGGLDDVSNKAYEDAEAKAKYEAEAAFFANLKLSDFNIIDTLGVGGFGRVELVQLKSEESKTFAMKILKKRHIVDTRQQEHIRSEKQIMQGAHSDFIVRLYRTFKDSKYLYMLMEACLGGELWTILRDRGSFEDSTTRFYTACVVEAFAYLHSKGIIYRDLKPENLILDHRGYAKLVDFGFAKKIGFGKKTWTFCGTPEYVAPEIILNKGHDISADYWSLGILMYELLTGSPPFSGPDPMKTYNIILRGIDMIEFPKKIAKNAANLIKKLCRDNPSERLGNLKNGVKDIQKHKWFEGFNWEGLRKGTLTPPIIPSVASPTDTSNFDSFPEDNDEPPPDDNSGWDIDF
Particulars: at 0.1 µM.

The target of test [15] is T5, cGMP-dependent protein kinase 1 (Homo sapiens). Particulars: at 1 µM.
Test [16] addresses T6, cGMP-dependent protein kinase 2 (Homo sapiens) (UniProt Q13237).
T6 sequence (whole entry): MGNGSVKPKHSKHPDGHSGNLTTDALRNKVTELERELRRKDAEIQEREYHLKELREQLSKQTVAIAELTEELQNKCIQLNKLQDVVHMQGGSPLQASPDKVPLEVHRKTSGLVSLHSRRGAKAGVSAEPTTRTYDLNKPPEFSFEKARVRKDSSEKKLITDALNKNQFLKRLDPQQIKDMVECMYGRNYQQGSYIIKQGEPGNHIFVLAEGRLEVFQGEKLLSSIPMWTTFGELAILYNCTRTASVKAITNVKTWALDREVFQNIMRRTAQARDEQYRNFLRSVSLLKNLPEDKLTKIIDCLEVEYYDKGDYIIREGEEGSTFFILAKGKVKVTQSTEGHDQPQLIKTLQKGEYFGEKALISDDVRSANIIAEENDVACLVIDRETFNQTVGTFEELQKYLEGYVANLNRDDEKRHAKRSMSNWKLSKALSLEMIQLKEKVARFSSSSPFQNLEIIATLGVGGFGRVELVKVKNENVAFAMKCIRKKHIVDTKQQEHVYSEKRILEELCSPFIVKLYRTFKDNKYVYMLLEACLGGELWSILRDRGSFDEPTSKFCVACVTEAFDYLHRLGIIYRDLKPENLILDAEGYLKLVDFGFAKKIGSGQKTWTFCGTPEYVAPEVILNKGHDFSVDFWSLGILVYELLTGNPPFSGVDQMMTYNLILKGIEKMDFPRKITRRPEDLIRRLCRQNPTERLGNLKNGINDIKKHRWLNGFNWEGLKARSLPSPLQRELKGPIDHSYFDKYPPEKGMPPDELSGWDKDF
Particulars: at 0.1 µM.

Test [17] deals with T6, cGMP-dependent protein kinase 2 (Homo sapiens). Particulars: at 1 µM.
Test [18] deals with T7, cAMP-dependent protein kinase catalytic subunit PRKX (Homo sapiens) (UniProt P51817).
T7 sequence (whole entry): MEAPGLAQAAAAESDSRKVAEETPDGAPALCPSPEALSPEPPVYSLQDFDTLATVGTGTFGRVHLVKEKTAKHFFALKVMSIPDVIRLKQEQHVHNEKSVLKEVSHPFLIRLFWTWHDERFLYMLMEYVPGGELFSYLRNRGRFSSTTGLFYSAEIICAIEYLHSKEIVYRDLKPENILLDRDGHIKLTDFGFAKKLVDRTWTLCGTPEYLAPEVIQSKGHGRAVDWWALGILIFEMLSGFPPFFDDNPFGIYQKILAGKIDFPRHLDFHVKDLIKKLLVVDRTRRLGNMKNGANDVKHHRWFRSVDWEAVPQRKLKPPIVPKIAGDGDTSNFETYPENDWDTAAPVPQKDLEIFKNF
Particulars: at 0.1 µM.

Test [19] has as its target T7, cAMP-dependent protein kinase catalytic subunit PRKX (Homo sapiens). Particulars: at 1 µM.
Test [20] concerns the target Rho-associated protein kinase 1 (Homo sapiens) (UniProt Q13464). Particulars: at 0.1 µM.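 Also: values are mean percent inhibition of ROCK1.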

Sequence of Protein kinase C beta type (Homo sapiens) (P05771 2-671 limits assumed): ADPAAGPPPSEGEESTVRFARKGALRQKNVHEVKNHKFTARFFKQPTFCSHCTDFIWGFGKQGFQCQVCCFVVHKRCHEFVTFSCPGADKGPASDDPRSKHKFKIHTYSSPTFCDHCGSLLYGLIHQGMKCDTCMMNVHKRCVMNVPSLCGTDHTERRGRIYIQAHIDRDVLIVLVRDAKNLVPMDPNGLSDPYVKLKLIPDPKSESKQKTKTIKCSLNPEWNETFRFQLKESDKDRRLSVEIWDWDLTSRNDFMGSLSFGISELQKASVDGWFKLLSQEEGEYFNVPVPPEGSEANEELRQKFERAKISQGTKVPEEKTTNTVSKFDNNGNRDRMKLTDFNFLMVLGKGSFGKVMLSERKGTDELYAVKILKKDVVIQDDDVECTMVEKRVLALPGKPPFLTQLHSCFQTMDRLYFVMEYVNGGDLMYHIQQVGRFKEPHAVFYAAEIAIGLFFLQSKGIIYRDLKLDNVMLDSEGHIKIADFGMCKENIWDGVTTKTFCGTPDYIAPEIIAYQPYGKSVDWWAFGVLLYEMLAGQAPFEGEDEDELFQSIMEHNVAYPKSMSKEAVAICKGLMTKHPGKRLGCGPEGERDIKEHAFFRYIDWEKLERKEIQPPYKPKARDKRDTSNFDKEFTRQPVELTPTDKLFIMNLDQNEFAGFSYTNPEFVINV
Sequence of Protein kinase C theta type (Homo sapiens) (Q04759 whole entry, looked up): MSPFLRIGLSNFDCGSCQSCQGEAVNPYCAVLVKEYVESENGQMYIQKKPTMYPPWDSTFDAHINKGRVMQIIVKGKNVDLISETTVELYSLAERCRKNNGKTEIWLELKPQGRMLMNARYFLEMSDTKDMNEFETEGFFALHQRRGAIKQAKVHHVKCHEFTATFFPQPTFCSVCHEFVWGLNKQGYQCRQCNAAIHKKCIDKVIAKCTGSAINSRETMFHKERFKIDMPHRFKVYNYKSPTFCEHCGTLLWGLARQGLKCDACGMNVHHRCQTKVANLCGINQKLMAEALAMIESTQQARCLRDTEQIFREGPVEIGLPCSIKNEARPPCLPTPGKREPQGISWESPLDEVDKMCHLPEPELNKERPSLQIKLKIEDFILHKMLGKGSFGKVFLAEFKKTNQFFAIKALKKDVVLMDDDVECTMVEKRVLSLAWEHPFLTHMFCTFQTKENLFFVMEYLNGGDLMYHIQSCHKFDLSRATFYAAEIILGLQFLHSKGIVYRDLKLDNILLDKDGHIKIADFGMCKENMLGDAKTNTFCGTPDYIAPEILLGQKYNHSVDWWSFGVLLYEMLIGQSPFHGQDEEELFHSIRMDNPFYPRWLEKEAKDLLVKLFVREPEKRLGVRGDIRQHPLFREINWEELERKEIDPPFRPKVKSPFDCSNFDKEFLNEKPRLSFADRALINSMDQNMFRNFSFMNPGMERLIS
Sequence of Rho-associated protein kinase 1 (Homo sapiens) (Q13464 2-1354 limits assumed): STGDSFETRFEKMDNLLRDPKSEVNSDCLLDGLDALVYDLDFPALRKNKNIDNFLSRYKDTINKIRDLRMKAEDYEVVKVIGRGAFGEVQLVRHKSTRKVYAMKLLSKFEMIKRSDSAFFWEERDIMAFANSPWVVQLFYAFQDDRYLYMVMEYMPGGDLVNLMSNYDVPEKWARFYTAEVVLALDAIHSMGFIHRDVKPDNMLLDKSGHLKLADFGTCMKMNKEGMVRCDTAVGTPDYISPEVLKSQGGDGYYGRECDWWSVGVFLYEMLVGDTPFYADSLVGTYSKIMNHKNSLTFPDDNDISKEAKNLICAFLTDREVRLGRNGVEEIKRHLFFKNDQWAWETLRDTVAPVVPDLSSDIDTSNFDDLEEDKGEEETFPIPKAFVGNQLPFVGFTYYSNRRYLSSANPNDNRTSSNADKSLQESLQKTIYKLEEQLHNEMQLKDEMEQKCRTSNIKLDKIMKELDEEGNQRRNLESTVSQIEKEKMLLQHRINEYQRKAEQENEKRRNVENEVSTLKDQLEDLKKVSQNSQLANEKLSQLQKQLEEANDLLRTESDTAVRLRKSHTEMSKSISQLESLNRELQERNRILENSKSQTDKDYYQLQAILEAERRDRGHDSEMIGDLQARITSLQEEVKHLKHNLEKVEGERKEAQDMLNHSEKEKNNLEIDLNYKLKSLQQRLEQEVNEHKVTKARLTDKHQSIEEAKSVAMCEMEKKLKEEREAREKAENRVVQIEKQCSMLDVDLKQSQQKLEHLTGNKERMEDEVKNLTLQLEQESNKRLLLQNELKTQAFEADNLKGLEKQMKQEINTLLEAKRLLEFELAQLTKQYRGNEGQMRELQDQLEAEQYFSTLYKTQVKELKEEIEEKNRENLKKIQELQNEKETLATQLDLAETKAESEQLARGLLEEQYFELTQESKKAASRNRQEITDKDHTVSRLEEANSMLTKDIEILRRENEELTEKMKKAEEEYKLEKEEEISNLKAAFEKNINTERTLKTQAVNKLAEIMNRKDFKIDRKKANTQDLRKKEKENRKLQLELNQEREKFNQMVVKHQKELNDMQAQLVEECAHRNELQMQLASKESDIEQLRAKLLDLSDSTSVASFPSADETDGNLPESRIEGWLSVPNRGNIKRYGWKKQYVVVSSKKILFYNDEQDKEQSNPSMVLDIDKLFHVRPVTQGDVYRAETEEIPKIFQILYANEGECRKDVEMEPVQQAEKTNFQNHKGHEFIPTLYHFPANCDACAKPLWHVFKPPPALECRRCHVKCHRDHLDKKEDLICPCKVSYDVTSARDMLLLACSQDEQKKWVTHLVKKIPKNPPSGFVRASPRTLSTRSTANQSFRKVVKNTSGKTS

As to `COc1cc(Nc2ncc3c(C)nc(-c4cccc(C(F)(F)F)c4)n3n2)cc(OC)c1OC`, the inhibition (usually the change of the read-out against control, counted positive when it falls) was 7.63% in test [1]; 0.74% in [2]; 0.54% in [3]; 1.87% in [4]; 5.29% in [5]; 1.35% in test [6]. Also, the inhibition was found to be 2.31% in test [7]; 1.48% in [8]; 2.12% in test [9]; 1.81% in test [10]; 4.32% in [11]; 2.48% in test [12]. For the same molecule, the inhibition in [13] came to 2.79%; in test [14], 0.96%; in test [15], 5.81%; in test [16], 4.61%; in [17], 6.16%; in test [18], 3%. In addition, the inhibition was 7.31% in test [19] and -0.86% in test [20].

For `NC(=O)Cc1ccccc1Oc1nccc(-c2c(-c3ccc(F)cc3)ncn2C2CCNCC2)n1`, the inhibition is 0.76% in [1]; 0% in [2]; 0.16% in test [3]; 0.43% in test [4]; -0.38% in [5]; 1.22% in [6]. The inhibition in [7] was 3.91%; in test [8], 4.86%; in test [9], 8.87%; in test [10], 4.63%; in test [11], 9.53%; in [12] it was 3.95%. The inhibition was 8.49% in [13]; 1.82% in test [14]; 3.89% in test [15]; 0.97% in test [16]; 4.38% in [17]; -0.25% in [18]. Further, the inhibition in [19] was -1.31%; in test [20], 0.15%.
